This passage reports growth results from PubChem BioAssay (NCI).

Some test systems named below: DU-145 prostate; MALME-3M melanoma; MDA-MB-231 breast; RXF 393 renal; SF-268 CNS; SF-295 CNS; SF-539 CNS; UACC-257 melanoma; M14 melanoma; HCT-15 colon; HT29 colon; SNB-75 CNS; SNB-19 CNS; PC-3 prostate; SK-MEL-5 melanoma; UACC-62 melanoma; LOX IMVI melanoma; SK-MEL-28 melanoma; K-562 leukemia; U251 CNS.
Experiment in all cases: NCI-60 one-dose screen, 48 h (100 = growth as untreated, 0 = no growth, -100 = all killed)
Conditions in all cases: 10 µM unless noted

The panel holds about 83,000 compounds, 20% with a hit somewhere; the sample as a whole holds those more often.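 Note: values are percent growth. 100 is the growth of untreated cells, values between 100 and 0 indicate rising inhibition; between -100 and 0 indicates cell death.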 Values without a mark were called inactive. Activity calls are given as the source filed them. Rule for the calls: active = growth percent below 10; inactive = the rest.

In the case of `O=C(/C=C/c1cccc(Br)c1)c1ccccc1`, the growth is 92.1% in the experiment on DU-145 prostate; 99.3% in the experiment with MALME-3M melanoma; 92.7% with MDA-MB-231 breast; 89.9% in the experiment on RXF 393 renal; 89% in the experiment with SF-268 CNS; 94.9% with SF-295 CNS. Further, the growth with SF-539 CNS was 103%; with UACC-257 melanoma it was 81.7%; in the experiment with M14 melanoma it was 91.1%; in the experiment on HCT-15 colon it was 76.6%; in the experiment on HT29 colon it was 67.9%; in the experiment with SNB-75 CNS it was 88.4%. The growth is 96% with SNB-19 CNS; 68.1% with PC-3 prostate; 92.3% in the experiment with SK-MEL-5 melanoma; 92.6% with UACC-62 melanoma; 78.2% in the experiment on LOX IMVI melanoma; 100% in the experiment with SK-MEL-28 melanoma.

Regarding `CC/C(=C(\c1ccccc1)c1ccc(OCCNC)cc1)c1ccccc1`, the growth with DU-145 prostate is -66.8% (active); in the experiment on K-562 leukemia it was -5.96% (active); in the experiment with MALME-3M melanoma, -92.9% (active); with RXF 393 renal, -97.6% (active); with SF-268 CNS, 1.29% (active); in the experiment with SF-295 CNS, -99.3% (active). Further, the growth in the experiment on SF-539 CNS was -98% (active); in the experiment with UACC-257 melanoma it was -68.4% (active); in the experiment on M14 melanoma, -89.7% (active); in the experiment with HCT-15 colon, -94.3% (active); with HT29 colon it was -89.8% (active); in the experiment with SNB-75 CNS it was -81.7% (active). Besides, the growth is -80.3% (active) in the experiment with U251 CNS; -67.6% (active) with PC-3 prostate; -99.8% (active) in the experiment on SK-MEL-5 melanoma; -99.1% (active) in the experiment on UACC-62 melanoma; -100% (active) with LOX IMVI melanoma; -98.5% (active) in the experiment on SK-MEL-28 melanoma.

With `O=[N+]([O-])c1c(F)cccc1Nc1cccc(F)c1`, the growth with DU-145 prostate was 108%; in the experiment with K-562 leukemia, 95.4%; with RXF 393 renal, 102%; in the experiment on SF-268 CNS, 105%; in the experiment on SF-295 CNS it was 87%; in the experiment with SF-539 CNS, 102%. Moreover, the growth was 93.2% in the experiment with UACC-257 melanoma; 103% in the experiment on M14 melanoma; 104% in the experiment on HCT-15 colon; 97.5% in the experiment with HT29 colon; 81.6% in the experiment on SNB-75 CNS; 105% with U251 CNS. Also, the growth in the experiment with PC-3 prostate was 103%; in the experiment on SK-MEL-5 melanoma, 101%; with LOX IMVI melanoma it was 102%; in the experiment with SK-MEL-28 melanoma, 118%.

`Cc1cc(Nc2nc(N3CCOCC3)nc3ccccc23)n[nH]1`: the growth is 75.2% with DU-145 prostate; 56.3% in the experiment on K-562 leukemia; 66.4% in the experiment with MALME-3M melanoma; 84.9% in the experiment on MDA-MB-231 breast; 63.8% with SF-268 CNS; 73.4% with SF-295 CNS. Also, the growth in the experiment with UACC-257 melanoma was 76%; with M14 melanoma it was 45.8%; in the experiment with HCT-15 colon, 38.7%; with HT29 colon, 68.4%; in the experiment on SNB-75 CNS, -15.3% (active); in the experiment with SNB-19 CNS, 93.2%. Also, the growth is 59.9% in the experiment with PC-3 prostate; 79.9% in the experiment with SK-MEL-5 melanoma; 45.7% with UACC-62 melanoma; 63.3% with LOX IMVI melanoma; 72.2% with SK-MEL-28 melanoma.

As for `CCCCN(CCCC)CCC(C)(O)c1cc2ccccc2c2ccccc12` (stereo unspecified), the growth in the experiment on DU-145 prostate is 75%; in the experiment on K-562 leukemia, 15.7%; in the experiment with MALME-3M melanoma, 30.7%; with RXF 393 renal it was 87.8%; in the experiment on SF-268 CNS it was 57.3%; in the experiment on SF-295 CNS, 79.8%. Also, the growth was 103% with SF-539 CNS; 82.8% in the experiment with UACC-257 melanoma; 90.7% in the experiment with M14 melanoma; 82.2% in the experiment on HCT-15 colon; 39.7% with HT29 colon; 106% in the experiment with SNB-75 CNS. Also, the growth in the experiment with U251 CNS is 86.3%; in the experiment on PC-3 prostate it was 47.5%; in the experiment with SK-MEL-5 melanoma it was 102%; in the experiment with LOX IMVI melanoma, 45.7%; in the experiment with SK-MEL-28 melanoma, 121%.

As to `CCCCCCCCCCCCCCCC[N+]1(CC)CCCC1`, the growth is -92.2% (active) in the experiment with DU-145 prostate; -34.9% (active) with K-562 leukemia; -49.9% (active) in the experiment with MALME-3M melanoma; -61.6% (active) in the experiment on MDA-MB-231 breast; -57% (active) in the experiment on SF-268 CNS; -70.1% (active) in the experiment with SF-295 CNS. Further, the growth in the experiment with SF-539 CNS was -28.4% (active); in the experiment on UACC-257 melanoma, -46% (active); in the experiment on HCT-15 colon it was 22.8%; in the experiment on HT29 colon, -65.7% (active); in the experiment with SNB-75 CNS, -37% (active); with SNB-19 CNS, -53.9% (active). Further, the growth in the experiment on PC-3 prostate is -77.6% (active); in the experiment on SK-MEL-5 melanoma, -83.6% (active); in the experiment with UACC-62 melanoma it was -78.3% (active); in the experiment with LOX IMVI melanoma, -64.1% (active); in the experiment on SK-MEL-28 melanoma, -38.6% (active).

Regarding `CN1Cc2c(cc(CN3CCCCC3)n2C)C(c2ccc(Br)cc2)C1` (stereo unspecified), the growth in the experiment on DU-145 prostate was 96.5%; in the experiment on K-562 leukemia, 34.9%; in the experiment with MALME-3M melanoma, 22.8%; with RXF 393 renal it was 74.8%; in the experiment on SF-268 CNS, 92.6%; in the experiment on SF-295 CNS, 81.3%. The growth in the experiment on SF-539 CNS was 76.1%; with UACC-257 melanoma, 13.4%; with M14 melanoma it was 14.1%; in the experiment with HCT-15 colon, 67.7%; in the experiment on HT29 colon it was 49.6%; in the experiment with SNB-75 CNS, 70.3%. The growth was 86.4% in the experiment on U251 CNS; 82.9% with PC-3 prostate; 61.2% in the experiment on SK-MEL-5 melanoma; -16.1% (active) in the experiment on UACC-62 melanoma; 68.2% in the experiment on LOX IMVI melanoma; 54.3% in the experiment on SK-MEL-28 melanoma.
